The results in this text go back to PubChem BioAssay (NCI).

The structures appear in SMILES notation. Values joined by “and” are separate entries in the source; they are usually repeats but may differ in a detail not shown here. Equal values may be shown once. This is part of a sample that, as a whole, favours compounds with a hit. Of some 83,000 tested, about 20% had one in any assay.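 Note: values are percent growth. 100 is the growth of untreated cells, values between 100 and 0 indicate rising inhibition; between -100 and 0 indicates cell death.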 Values without a mark were called inactive. Active and inactive are the calls of the source. Rule for the calls: active = growth percent below 10; inactive = the rest.

The subject of this experiment is MDA-MB-468 breast. Nature of the experiment: NCI-60 one-dose screen, 48 h (100 = growth as untreated, 0 = no growth, -100 = all killed). The conditions noted are these: 10 µM unless noted.
Take `CCOC(=O)/C(=C(\C)N)C1CC(=O)NC1=O` (stereo not given): the growth was 92.3%. Take `COc1ccc(C2OC(N)=C(O)C2=O)cc1OC` (stereo not given): the growth is 109%. In the case of `O=C1C=CC(=O)N1CO`, the growth was 117%. In the case of `COc1cc(OC)c(C(=O)/C=C/c2cccc(C#N)c2)c(OC)c1`, the growth was -13.8% (active). Turning to `COc1ccc2c(c1)cn1c3ccc(O)cc3[nH]c(=O)c21`, the growth was -6.77% (active). Turning to `C=CC(=O)Nc1cccc(-c2nc(SC)nc(Nc3ccccc3OC)c2C#N)c1`, the growth was 18.2%.

Take `COc1cc(OC)c2c(=O)c3c(CC=C(C)C)cc(OC)c(O)c3oc2c1`: the growth was 110%. With `COc1cc2c3c(c1O)-c1ccccc1[C@@H]1OC(=O)N(CC2)[C@H]31`, the growth is 90%. On to `CCNC(=O)N1CCc2cc(OC)c(OCCc3ccc(OC)c(N)c3)cc2C1c1cc(C)c(C)cc1C` (stereo not given), for which the growth was 42%. The result for `O=[N+]([O-])c1ccc(N2CCN=N2)cc1` reads 93.9%; that for `C/C(=C\CCc1ccsc1)CC/C=C(\C)CCCN1CCN(CCO)CC1`, 7.83% (active). The result for `CC(C)CSc1nc(N)nc2c1ncn2C1OC(CO)C(O)C1O` (stereo not given) reads 96.5%; that for `COc1ccc(C(=O)/C=C/c2ccc(C)cc2)cc1OC`, 47.6%. To `CN(Cc1ccccc1)Cc1ccc([N+](=O)[O-])cc1I` belongs 93.3%; to `Cn1ccnc1C(=O)/C=C/C=C/c1ccc(C(=O)Nc2ccc(F)cc2)cc1`, 35.3%. Consider `CCN1CCN(c2cc(C)nc(N(CCCNc3ccnc4cc(Cl)ccc34)Cc3cccs3)n2)CC1`, for which the growth is -26.4% (active). For the compound `Cc1ccc(Cc2c(C=O)nc(N)[nH]c2=O)c2ccccc12`, the growth is 106%. The result for `Brc1ccc(Nc2nc3ccccc3nc2Nc2ccc(Br)cc2)cc1` reads -48.6% (active); that for `O=C1NC(=O)/C(=C\c2ccco2)S1`, 108%.

As to `CC(=O)OC1CC2CCC1(C)C2(C)C` (stereo not given), the growth is 103%. The result for `O=C(/C=C/c1ccccc1)C(Br)C(Br)c1ccccc1` (stereo not given) reads -38.1% (active).

As for `O=C1NC(=O)/C(=C\c2ccncc2)N1`, the growth was 102%.

In the case of `Cc1ccc2c(c1)C(=O)/C(=C/c1ncc([N+](=O)[O-])n1C)O2`, the growth is 52.4%. The result for `COc1cnc2c(c1)C(=O)c1c-2n(CCCNC(C)C)c(=O)c2cc(Cl)ccc12` reads 17.7%. The result for `Cc1cc2nc3c4ccccc4n(CCN(C)C)c3nc2cc1C` reads -12.1% (active); that for `CN(C)c1ccc2[nH]c3c(C(N)=O)cc(=O)c(=O)c=3oc2c1`, 59.2%; that for `Nc1nc2c(c3cnccc13)C(c1ccc(Cl)c(Cl)c1)Cc1cnccc1-2` (stereo not given), -42.2% (active). To `COc1cc(NC(C)CCCN)c2ncccc2c1Sc1ccc(Cl)cc1` (stereo not given) belongs -2.79% (active); to `CN1CCN(Cc2ccc(NC(=O)c3[nH]ncc3Nc3ncnc4sccc34)cc2)CC1`, 15.8%. Consider `COc1ccc(C2C3=C(COC3=O)N(CCO)c3cc4c(cc32)OCO4)cc1OC` (stereo not given), for which the growth is 8.1% (active).

Turning to `O=C(CCl)N(c1ccccc1)c1ccccc1`, the growth was 104%. As to `O=C1c2cc3c(cc2-c2c1c1cc(Cl)c(Cl)cc1c(=O)n2CCCn1ccnc1)OCO3`, the growth is -38.5% (active).

Regarding `Cc1onc(-c2c(F)cccc2Cl)c1-c1ncc(-c2ccc(Cl)cc2)o1`, the growth was 66.2% and 23.7%. As for `CC(=O)NCCSC(=O)C(=O)SCCNC(C)=O`, the growth is 103%. To `CCCC(=O)Oc1ccc(CC)cc1` belongs 117%; to `Cc1cccc(NC2=C(C#N)C(=O)NC3(CCCC3)S2)c1`, 101%. For `Cc1c(Cn2c(C)nc3c(C(=O)O)cc(N4CCOCC4)cc32)cccc1C(F)(F)F`, the growth is 104%.

Take `O=C1c2cc(I)ccc2Oc2cc([N+](=O)[O-])ccc2N1c1ccc(Cl)cc1F`: the growth was 96.2%. To `Cc1ccc(NC(=O)NC2CCCCC2)cc1` belongs 93.5%. `COc1ccc(C(C)=C(c2ccc(OCCN(C)C)cc2)c2ccc(OCCN(C)C)cc2)cc1`: the growth is -76.9% (active).
